# In PubChem BioAssay AID1159580 (chemical genetic matrix, 2015):
# Out of some 5,500 compounds screened, about 2,000 (36%) were called active. Inconclusive results (about 18%) are left out. The list shows a part of the results. Values without a mark were called inactive. No stated cut-off is given here; in the data, active means normalized growth mostly below about 0.91 (no sharp cut-off); inconclusive means no clear call, values can overlap the other calls; inactive means mostly above about 0.92.
# Test: chemical genetic growth profiling, strain panel (AID 1159580);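 further: tested at 20 µM; growth read once vehicle control cultures reached saturation at 30 °C; 1 = growth at the plate median or of vehicle wells; lower values mean less growth of the strain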
# Settings: growth OD
smiles,measurement,setting,value
CC1=CC2C(C(C)C)CCC(C)(O)C2CC1 (stereo not drawn),normalized growth,"S. cerevisiae deletion strains, locus YJL187C, strain SWE1 (second series), active compounds read low",1.01
same,normalized growth,"S. cerevisiae deletion strains, locus YJL187C, strain SWE1, active compounds read low",1
same,normalized growth,"S. cerevisiae deletion strains, locus YJR043C, strain POL32, active compounds read low",0.973
same,normalized growth,"S. cerevisiae deletion strains, locus YJR066W, strain TOR1, active compounds read low",0.914
same,normalized growth,"S. cerevisiae deletion strains, locus YKL009W, strain mrt4, active compounds read low",0.994
same,normalized growth,"S. cerevisiae deletion strains, locus YKL068W, active compounds read low",0.972
same,normalized growth,"S. cerevisiae deletion strains, locus YKL085W, strain MDH1 (second series), active compounds read low",0.979
same,normalized growth,"S. cerevisiae deletion strains, locus YKL085W, strain MDH1, active compounds read low",0.979
same,normalized growth,"S. cerevisiae deletion strains, locus YKL160W, strain elf1, active compounds read low",0.968
same,normalized growth,"S. cerevisiae deletion strains, locus YKL190W, strain CNB1, active compounds read low",0.994
same,normalized growth,"S. cerevisiae deletion strains, locus YKR001C, strain vps1, active compounds read low",0.989
same,normalized growth,"S. cerevisiae deletion strains, locus YKR026C, strain gcn3, active compounds read low",0.993
same,normalized growth,"S. cerevisiae deletion strains, locus YKR091W, strain srl3, active compounds read low",0.987
same,normalized growth,"S. cerevisiae deletion strains, locus YLL001W, strain dnm1, active compounds read low",0.947
same,normalized growth,"S. cerevisiae deletion strains, locus YLL026W, active compounds read low",0.988
same,normalized growth,"S. cerevisiae deletion strains, locus YLL041C, strain sdh2, active compounds read low",0.995
same,normalized growth,"S. cerevisiae deletion strains, locus YLR027C, strain aat2, active compounds read low",0.978
same,normalized growth,"S. cerevisiae deletion strains, locus YLR039C, strain RIC1, active compounds read low",0.913
same,normalized growth,"S. cerevisiae deletion strains, locus YLR058C, strain SHM2, active compounds read low",0.98
same,normalized growth,"S. cerevisiae deletion strains, locus YLR102C, strain apc9, active compounds read low",0.989
same,normalized growth,"S. cerevisiae deletion strains, locus YLR113W, strain HOG1, active compounds read low",0.887
same,normalized growth,"S. cerevisiae deletion strains, locus YLR221C, strain rsa3, active compounds read low",0.986
same,normalized growth,"S. cerevisiae deletion strains, locus YLR258W, strain gsy2, active compounds read low",0.971
same,normalized growth,"S. cerevisiae deletion strains, locus YLR262C, strain YPT6 (second series), active compounds read low",0.81 (active)
same,normalized growth,"S. cerevisiae deletion strains, locus YLR268W, strain sec22, active compounds read low",0.949
same,normalized growth,"S. cerevisiae deletion strains, locus YLR320W, strain mms22, active compounds read low",0.966
same,normalized growth,"S. cerevisiae deletion strains, locus YLR330W, strain CHS5, active compounds read low",0.982
same,normalized growth,"S. cerevisiae deletion strains, locus YLR342W, strain FKS1, active compounds read low",0.983
same,normalized growth,"S. cerevisiae deletion strains, locus YLR357W, strain rsc2, active compounds read low",1.08
same,normalized growth,"S. cerevisiae deletion strains, locus YLR370C, strain arc18, active compounds read low",0.984
same,normalized growth,"S. cerevisiae deletion strains, locus YLR371W, strain rom2, active compounds read low",1.01
same,normalized growth,"S. cerevisiae deletion strains, locus YLR384C, strain iki3, active compounds read low",0.991
same,normalized growth,"S. cerevisiae deletion strains, locus YLR418C, strain cdc73, active compounds read low",0.966
same,normalized growth,"S. cerevisiae deletion strains, locus YML016C, strain PPZ1, active compounds read low",0.992
same,normalized growth,"S. cerevisiae deletion strains, locus YML032C, strain rad52, active compounds read low",0.971
same,normalized growth,"S. cerevisiae deletion strains, locus YML120C, strain ndi1, active compounds read low",0.966
same,normalized growth,"S. cerevisiae deletion strains, locus YML124C, strain tub3, active compounds read low",0.985
same,normalized growth,"S. cerevisiae deletion strains, locus YMR058W, strain fet3, active compounds read low",1.01
same,normalized growth,"S. cerevisiae deletion strains, locus YMR078C, strain ctf18, active compounds read low",0.981
same,normalized growth,"S. cerevisiae deletion strains, locus YMR125W, strain sto1, active compounds read low",1.02
same,normalized growth,"S. cerevisiae deletion strains, locus YMR129W, active compounds read low",0.982
same,normalized growth,"S. cerevisiae deletion strains, locus YMR205C, strain PFK2, active compounds read low",0.949
same,normalized growth,"S. cerevisiae deletion strains, locus YMR223W, strain ubp8, active compounds read low",0.964
same,normalized growth,"S. cerevisiae deletion strains, locus YMR231W, strain pep5, active compounds read low",0.994
same,normalized growth,"S. cerevisiae deletion strains, locus YMR307W, strain GAS1, active compounds read low",0.993
same,normalized growth,"S. cerevisiae deletion strains, locus YNL067W, strain RPL9B, active compounds read low",1.02
same,normalized growth,"S. cerevisiae deletion strains, locus YNL071W, strain lat1, active compounds read low",0.876 (active)
same,normalized growth,"S. cerevisiae deletion strains, locus YNL128W, strain TEP1, active compounds read low",0.962
same,normalized growth,"S. cerevisiae deletion strains, locus YNL183C, strain NPR1, active compounds read low",0.911
same,normalized growth,"S. cerevisiae deletion strains, locus YNL209W, strain ssb2, active compounds read low",0.984
same,normalized growth,"S. cerevisiae deletion strains, locus YNL233W, strain BNI4, active compounds read low",1.01
same,normalized growth,"S. cerevisiae deletion strains, locus YNL248C, strain rpa49, active compounds read low",1.03
same,normalized growth,"S. cerevisiae deletion strains, locus YNL250W, strain rad50, active compounds read low",0.952
same,normalized growth,"S. cerevisiae deletion strains, locus YNL271C, strain bni1, active compounds read low",0.986
same,normalized growth,"S. cerevisiae deletion strains, locus YNL298W, strain CLA4, active compounds read low",0.983
same,normalized growth,"S. cerevisiae deletion strains, locus YNL307C, strain MCK1, active compounds read low",0.986
same,normalized growth,"S. cerevisiae deletion strains, locus YNL322C, strain KRE1 (second series), active compounds read low",0.975
same,normalized growth,"S. cerevisiae deletion strains, locus YNL322C, strain KRE1, active compounds read low",0.984
same,normalized growth,"S. cerevisiae deletion strains, locus YNR049C, strain mso1, active compounds read low",0.998
same,normalized growth,"S. cerevisiae deletion strains, locus YNR052C, strain pop2, active compounds read low",1
same,normalized growth,"S. cerevisiae deletion strains, locus YOL012C, strain htz1",1.19
same,normalized growth,"S. cerevisiae deletion strains, locus YOL147C, strain pex11, active compounds read low",0.982
same,normalized growth,"S. cerevisiae deletion strains, locus YOR001W, strain rrp6, active compounds read low",0.989
same,normalized growth,"S. cerevisiae deletion strains, locus YOR061W, strain CKA2, active compounds read low",0.966
same,normalized growth,"S. cerevisiae deletion strains, locus YOR069W, strain VPS5, active compounds read low",0.989
same,normalized growth,"S. cerevisiae deletion strains, locus YOR070C, strain gyp1, active compounds read low",0.975
same,normalized growth,"S. cerevisiae deletion strains, locus YOR080W, strain dia2, active compounds read low",0.993
same,normalized growth,"S. cerevisiae deletion strains, locus YOR083W, strain WHI5, active compounds read low",0.964
same,normalized growth,"S. cerevisiae deletion strains, locus YOR106W, strain vam3, active compounds read low",0.997
same,normalized growth,"S. cerevisiae deletion strains, locus YOR136W, strain idh2, active compounds read low",0.968
same,normalized growth,"S. cerevisiae deletion strains, locus YOR144C, strain elg1, active compounds read low",0.985
same,normalized growth,"S. cerevisiae deletion strains, locus YOR184W, strain ser1, active compounds read low",0.933
same,normalized growth,"S. cerevisiae deletion strains, locus YOR231W, strain MKK1, active compounds read low",0.911
same,normalized growth,"S. cerevisiae deletion strains, locus YOR265W, strain rbl2, active compounds read low",0.978
same,normalized growth,"S. cerevisiae deletion strains, locus YOR270C, strain vph1, active compounds read low",0.959
same,normalized growth,"S. cerevisiae deletion strains, locus YOR290C, strain snf2, active compounds read low",0.997
same,normalized growth,"S. cerevisiae deletion strains, locus YOR316C, strain cot1, active compounds read low",0.989
same,normalized growth,"S. cerevisiae deletion strains, locus YPL051W, strain arl3, active compounds read low",0.946
same,normalized growth,"S. cerevisiae deletion strains, locus YPL078C, strain atp4, active compounds read low",0.957
same,normalized growth,"S. cerevisiae deletion strains, locus YPL106C, strain sse1, active compounds read low",1
same,normalized growth,"S. cerevisiae deletion strains, locus YPL240C, strain hsp82, active compounds read low",0.987
same,normalized growth,"S. cerevisiae deletion strains, locus YPL256C, strain CLN2, active compounds read low",0.915
same,normalized growth,"S. cerevisiae deletion strains, locus YPR119W, strain clb2, active compounds read low",0.985
same,normalized growth,"S. cerevisiae deletion strains, locus YPR141C, strain kar3, active compounds read low",0.97
same,normalized growth,"S. cerevisiae deletion strains, locus YPR163C, strain tif3, active compounds read low",0.99
same,normalized growth,"S. cerevisiae deletion strains, locus YPR167C, strain met16, active compounds read low",0.987
same,normalized growth,"S. cerevisiae deletion strains, strain wtn01, active compounds read low",0.964
same,normalized growth,"S. cerevisiae strains, strain wild type, active compounds read low",0.969
